# Bioassay records: PubChem BioAssay, several laboratories
# Hits are enriched below; roughly 3.8% of the tested compounds scored in any of these assays.
# p-CIP stab down – lowers stability of the mouse p/CIP coactivator protein; decrease of EGFP signal, % at 10 µM; AID 1984; hit rate 0.01% among 290,000; F442A p/CIP-EGFP cells, EGFP fluorescence, 16 h; Q05BA5;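 active = EGFP signal decrease of at least 30% at 10 µM or well 3 SD below plate mean, unless failing retest; inactive = the rest, including hits failing retest or dose response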
# Target sequence (Q05BA5 1-1403): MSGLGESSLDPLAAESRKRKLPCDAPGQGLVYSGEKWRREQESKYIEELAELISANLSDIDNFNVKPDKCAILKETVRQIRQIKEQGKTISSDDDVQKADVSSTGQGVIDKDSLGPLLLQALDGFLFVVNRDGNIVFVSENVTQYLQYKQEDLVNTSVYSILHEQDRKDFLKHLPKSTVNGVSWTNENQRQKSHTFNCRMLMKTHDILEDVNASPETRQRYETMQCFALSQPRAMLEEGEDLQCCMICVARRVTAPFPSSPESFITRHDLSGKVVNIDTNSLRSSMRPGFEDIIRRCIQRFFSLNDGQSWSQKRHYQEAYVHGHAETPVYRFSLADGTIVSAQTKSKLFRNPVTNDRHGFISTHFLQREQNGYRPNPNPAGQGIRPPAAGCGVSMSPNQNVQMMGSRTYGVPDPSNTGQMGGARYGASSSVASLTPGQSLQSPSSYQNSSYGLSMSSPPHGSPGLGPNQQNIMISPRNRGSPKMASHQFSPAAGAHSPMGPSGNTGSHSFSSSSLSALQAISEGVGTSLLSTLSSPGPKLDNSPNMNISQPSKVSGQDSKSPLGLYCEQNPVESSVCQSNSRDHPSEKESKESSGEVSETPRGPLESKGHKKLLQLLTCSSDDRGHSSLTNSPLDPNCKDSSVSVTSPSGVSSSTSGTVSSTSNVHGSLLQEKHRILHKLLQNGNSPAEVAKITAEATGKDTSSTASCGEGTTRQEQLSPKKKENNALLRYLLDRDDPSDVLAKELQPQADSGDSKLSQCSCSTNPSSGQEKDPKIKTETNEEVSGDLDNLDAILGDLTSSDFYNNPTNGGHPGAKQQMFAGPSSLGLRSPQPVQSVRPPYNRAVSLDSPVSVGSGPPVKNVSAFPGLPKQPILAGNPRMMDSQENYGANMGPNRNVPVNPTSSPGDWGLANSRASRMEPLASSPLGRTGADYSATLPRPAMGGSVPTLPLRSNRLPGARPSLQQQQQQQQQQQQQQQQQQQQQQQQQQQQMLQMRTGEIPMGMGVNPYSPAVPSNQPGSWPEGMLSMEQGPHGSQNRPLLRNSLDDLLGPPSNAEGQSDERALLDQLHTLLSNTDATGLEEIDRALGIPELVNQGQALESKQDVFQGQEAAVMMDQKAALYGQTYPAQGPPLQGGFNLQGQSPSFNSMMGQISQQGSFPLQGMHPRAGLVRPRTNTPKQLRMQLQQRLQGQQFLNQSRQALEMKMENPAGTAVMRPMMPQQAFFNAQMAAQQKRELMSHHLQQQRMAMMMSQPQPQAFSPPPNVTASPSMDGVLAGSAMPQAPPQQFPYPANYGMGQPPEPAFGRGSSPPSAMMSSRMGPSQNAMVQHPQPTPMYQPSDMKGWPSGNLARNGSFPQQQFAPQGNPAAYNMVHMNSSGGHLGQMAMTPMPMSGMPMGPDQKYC
# HSF1 inhib – HSF1 inhibition; NIH3T3-HGL HSE-luciferase, MG132-induced, luminescence 8 h; active compounds read low; activity change, negative = inhibition, % at 7.5 µM (by protocol); hit rate 0.77% among 300,000;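 active = more than half of replicate wells show activity change below -50%, luminescence cut by over half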;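 also: luciferase reports HSF-1 transcriptional activity via heat shock element; 0% = median of DMSO wells and -100% = zero luminescence signal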
# NALP1 yeast inh – inhibitors of NALP1 inflammasome in yeast; S. cerevisiae NALP1/ASC/caspase-1 growth, X-gal OD620, 72 h; inhibition, % at 10 µM; hit rate 0.61% among 280,000; AID 2071; in the data active = inhibition mostly above about 24%, no sharp cut-off; inactive = mostly below about 32%
# HSF1 activator – increases HSF-1 driven luciferase reporter signal; NIH3T3-HGL HSF-1 luciferase reporter, MG132, 8 h; 100% = twice DMSO control signal; hit rate 1.7% among 300,000; activation, % at 9 µM;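 active = mean replicate activation of at least 50% with a set share of replicates each reaching 50%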;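 also: 0% = median of the neutral control wells and 100% = twice that signal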
# HSP90 refold inh – inhibitors of HSP90 luciferase refolding in rabbit reticulocyte lysate | luciferase refolding luminescence, 3 h | inhibition, % at 5.6 µM | hit rate 0.91% among 290,000 | AID 1789;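 active = inhibition above the screen-wide mean plus 3 SD, computed separately per campaign, cut at about 16% in these data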;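 also: 0% = DMSO wells and 100% = 60 µM geldanamycin wells; inhibitors lower the luminescence because luciferase stays unfolded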
# Hsp70 activator – transcriptional activators of Hsp70; HeLa Hsp70 promoter luciferase reporter, luminescence; scaled: vehicle 0, proteasome-inhibitor control 100%; activation, % at 10 µM; hit rate 0.04% among 200,000; AID 1203;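 active = activation above the mean across all tested compounds plus 3 SD, cutoff set per campaign, cut at about 5.5% in these data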;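 also: 100% = MG132 at 30 µM as the positive control and 0% = DMSO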
# * marks the source's active call; other numbers are inactive results; ? = inconclusive; . = not tested or not shown.
SMILES,p-CIP stab down,HSF1 inhib,NALP1 yeast inh,HSF1 activator,HSP90 refold inh,Hsp70 activator
CSc1ccccc1OCc1cc(C(=O)NC2CCOC(C)(C)C2)no1 (stereo not drawn),-3.7,10.9,19.1,9.9,-1.0,.
CNC(=O)CSCc1cnn(-c2ccccc2)c1-n1cccc1,7.4,5.5,41.2*,16.5,2.2,-0.3
Cc1cccc2cc3c(nc12)SC(=NCC1CCCO1)N(Cc1ccco1)C3 (stereo not drawn),-3.6,166.3,-12.2,189.7*,8.6,-0.2
COc1ccc2c(c1OC)C(=O)OC2Nc1ccc(S(=O)(=O)N=C(N)N)cc1 (stereo not drawn),-8.6,-60.5*,.,-69.2,0.4,.
CCn1ncc(Br)c1C(=O)Nc1ncc(C)s1,-32.5,4.5,26.6,4.8,2.1,-0.3
CC1=C(/C=C/C(=O)O)C(C)(C)CCC1,11.0,28.5,-4.5,64.9*,5.3,-0.2
COc1cc(/C=C2/SC(=S)N(CCC(=O)Nc3ccccc3)C2=O)cc(OC)c1OC,-13.7,5.2,10.0,-2.8,5.4,.
Cc1ccc2c(c1)c(C)c(C)n2CC(O)Cn1nc(C)c(Br)c1C (stereo not drawn),-1.1,29.6,11.2,57.5*,0.0,-0.2
CC1CCc2c(sc(NC(=O)c3cccs3)c2C(=O)O)C1 (stereo not drawn),9.2,0.4,8.3,16.1,2.8,.
O=C1/C(=C\c2ccc(O)c(O)c2)N=C2CCCCCN12,1.0,6.5,-2.4,1.7,-3.3,.
CCN1/C(=C/C=C/C=C/C=C/c2sc3ccccc3[n+]2CC)Sc2ccccc21,-10.4,-6.4,39.3*,-10.1,12.9,.
CC(=O)Oc1ccc(Cn2cnc3cc4ccccc4cc32)cc1,-16.3,39.9,-41.0,67.5*,-0.4,0.0
Cc1ccc(S(=O)(=O)N(CC(=O)Nc2cc(C)ccc2C)C(=O)N2CCN(C)CC2)cc1,.,-1.3,.,-0.5,.,.
O=C(O)CSc1nc(-c2ccccc2)nc2c1oc1ccccc12,3.8,-68.4*,2.8,-74.4,0.7,0.0
Cc1ccc(C2NC(c3ccc(C)cc3)C(C)C(=O)C2C)cc1 (stereo not drawn),-11.2,0.9,26.0,12.3,3.2,.
CCCC(CCC(=O)Nc1nccs1)C(=O)O (stereo not drawn),-24.3,6.8,-10.1,52.7*,-3.0,-0.3
Oc1ccc(-c2nc3cnccn3c2Nc2ccc3c(c2)OCCO3)cc1,-22.0,53.0,-18.1,63.8*,0.8,0.9
CCOC(=O)c1c(C)nc2c3ccccc3ccn12,-1.7,19.0,4.3,?,-0.5,0.2
CCCn1c(SCC(=O)c2c(C)[nH]c(C)c2C(=O)OCC)nc2ccccc21,-5.2,-61.2*,27.5,-70.2,-1.1,-0.3
CC1CCN(c2nc(-c3cccnc3)nc3scc(-c4ccccc4)c23)CC1,-1.4,-2.5,37.6,-20.1,0.0,-0.2
Cn1c(=O)c2c(ncn2CC(=O)N/N=C/C=C/c2ccccc2)n(C)c1=O,-2.0,3.7,8.6,-6.5,0.9,-0.2
Cc1ccc(-c2nn[nH]n2)o1,8.4,-58.0*,18.1,-69.6,1.3,-0.2
O=C(Nc1cccc(Br)c1)c1cc2ccccc2o1,4.6,56.0,7.7,86.0*,2.0,0.2
COc1ccc(C2=NOC(C(=O)Nc3c(C)n(C)n(-c4ccccc4)c3=O)C2)cc1OC (stereo not drawn),7.8,-73.4*,-7.5,-79.5,-0.6,-0.1
CCN(C(=O)c1cc2c(=O)[nH]c3ccc(C)cc3c2s1)c1ccccc1F,5.8,11.2,.,57.9*,3.5,.
SMILES,p-CIP stab down,HSF1 inhib,NALP1 yeast inh,HSF1 activator,HSP90 refold inh,Hsp70 activator
CCN(c1ccc(NC(=O)c2ccc(Cl)nc2)cc1)C(C)C,2.1,.,4.5,.,-2.2,-0.5
CN(C(=O)OC(C)(C)C)c1ccc(-c2nc3ccccc3s2)cc1,.,-93.2*,.,-94.3,.,.
Cc1ccc(-n2cccn2)c(CN2CCCC(C(=O)c3ccc4c(c3)OCO4)C2)c1 (stereo not drawn),7.4,-0.1,10.5,18.6,-2.3,-0.2
COc1ccc(C(=O)NCCC2=CCCCC2)cc1[N+](=O)[O-],-10.2,-1.1,35.0*,-12.3,0.1,-0.4
CCOC(=O)C1=Nc2ccccc2C1=[N+]=[N-],-6.2,1.6,74.6*,9.1,1.2,-0.2
CCCCNc1c([N+](=O)[O-])cc(C(=O)O)cc1[N+](=O)[O-],11.8,3.2,25.6,8.9,-1.8,-0.3
O=C(NCCc1ccccc1)c1ccc(NCC2CCCO2)c([N+](=O)[O-])c1 (stereo not drawn),7.0,14.6,10.0,9.0,-0.3,-0.3
COc1ccc(C(=O)NC2CCN(C(=S)NCc3ccco3)CC2)cc1,-5.0,33.0,34.9,55.9*,-0.1,-0.2
COc1ccc(NC(=O)C=C(C)C)cc1Cl,-14.0,.,15.0,.,0.3,0.4
COc1cc([N+](=O)[O-])cc(/C=N/NC(=O)c2ccc(C)nc2)c1O,8.9,-16.9,5.9,-12.9,-1.8,0.0
COc1ccc(/C=C/C(=O)NC(=S)NCCc2ccc(OC)c(OC)c2)cc1,-4.7,-61.4*,5.2,-67.3,-0.5,-0.1
CCCCCc1cccnc1,7.5,-5.9,26.9,0.2,-1.9,.
COc1ccccc1N1CCN(/N=C/C(Cl)=C/c2ccccc2)CC1,-7.4,19.3,18.6,54.5*,3.2,.
CCCCOc1ccc(C2C(=O)N(C3CCCCC3)CC(=O)N2CC2CCCO2)cc1 (stereo not drawn),-4.5,-54.1*,7.8,-63.1,1.1,0.4
Cn1cc(Cl)c(C(=O)N/N=C/c2ccc(OS(=O)(=O)c3ccccc3)cc2)n1,-7.1,-1.0,6.5,-6.6,-2.7,-0.2
CC1Cc2cc(/C(O)=C3/C(=O)C(=O)N(CCCn4ccnc4)C3c3cccc([N+](=O)[O-])c3)ccc2O1 (stereo not drawn),0.9,-1.6,-3.3,2.3,-3.0,.
COC(=O)c1ccc2nc(-c3ccc(S(C)(=O)=O)cc3)cn2c1,-8.5,7.1,21.6,8.2,0.7,-0.3
O=C(O)C[C@H]1c2ccccc2S(=O)(=O)N1C1CCCC1,.,-9.1,.,-2.3,.,.
COc1ccc2[nH]c3c(=O)n(Cc4ccc(C(=O)N5CCCCCC5)cc4)c(=S)[nH]c3c2c1,-4.9,-3.7,-7.8,20.7,1.2,-0.2
CSc1ccc2c(c1)N(CCC1CCCCN1C)c1ccccc1S2 (stereo not drawn),-8.6,-9.5,50.1*,-20.9,2.9,-0.4
O=C(NNC(=S)NCc1ccco1)c1cccs1,-6.3,-10.5,1.0,-0.9,-0.3,-0.5
CS(=O)(=O)c1ccc(C(=O)OCc2nnc(-c3ccc(Cl)cc3)o2)cc1[N+](=O)[O-],7.2,-96.0*,-6.2,-95.4,-0.9,0.0
COc1ccc(CCNCc2ccccc2N2CCCC2)cc1,-9.3,-1.7,9.1,-7.2,4.4,.
CC1(C)CC(=O)C(C(c2cccnc2)C2C(=O)CC(C)(C)CC2=O)C(=O)C1,-0.9,-89.5*,15.4,-91.8,-3.1,-0.1
CCn1c2ccccc2n2c(=O)c(=O)n(CC(=O)N3CCN(c4ccccc4OC)CC3)nc12,11.3,-2.8,-13.6,3.8,1.8,0.0
